This is part of a sample that, as a whole, favours compounds with a hit. Of some 83,000 tested, about 20% had one in any assay.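 Method: cells in 96-well plates; compound added at one concentration; 48 h incubation; percent growth measured; values under 10 scored active.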 Calls of active or inactive are those of the source.
Tests used:
Assay in all cases: NCI-60 one-dose screen, 48 h (100 = growth as untreated, 0 = no growth, -100 = all killed)
Conditions in all cases: 10 µM unless noted
[1] = system: SR leukemia
[2] = system: RPMI-8226 leukemia
[3] = system: OVCAR-8 ovarian
[4] = system: OVCAR-5 ovarian
[5] = system: OVCAR-4 ovarian
[6] = system: SK-OV-3 ovarian
[7] = system: IGROV1 ovarian
[8] = system: OVCAR-3 ovarian
[9] = system: HS 578T breast
[10] = system: NCI/ADR-RES ovarian
[11] = system: T-47D breast
[12] = system: BT-549 breast
[13] = system: MDA-MB-435 melanoma
[14] = system: SW-620 colon
[15] = system: MCF7 breast
[16] = system: HCT-116 colon
[17] = system: HCC-2998 colon
[18] = system: KM12 colon

Measured: growth

COc1ccc(C2C(C#N)=C(N)Oc3c2sc2c(F)cccc32)cc1 (stereo not drawn)
inactive: [1] 11.6% | [2] 11.8% | [3] 25.9% | [4] 69.3% | [5] 65.7% | [6] 20.7% | [7] 30.6% | [9] 42.4% | [11] 23.8% | [12] 37% | [14] 25.1% | [15] 15.4% | [17] 85.2% | [18] 35.5%
active: [8] -4.86% | [10] 6.69% | [13] -23.9% | [16] 8.94%

O=C1Nc2ccccc2/C1=C/c1cn(CCCn2c3ccccc3c(=O)c3ccccc32)c2ccccc12
inactive: [1] 84% | [2] 90% | [3] 85% | [4] 103% | [5] 88.1% | [6] 86.6% | [7] 45.8% | [8] 84.9% | [9] 85.2% | [10] 90.3% | [11] 74.1% | [12] 84.6% | [13] 94.6% | [14] 98.4% | [15] 47.3% | [16] 87% | [17] 96.3% | [18] 88.3%

CC1=NN(c2ccc(S(=O)(=O)O)cc2Cl)C(=O)C1
inactive: [1] 113% | [2] 104% | [3] 99.9% | [4] 94.3% | [5] 102% | [6] 105% | [7] 105% | [8] 158% | [9] 131% | [10] 98.9% | [11] 97.8% | [12] 116% | [13] 107% | [14] 107% | [15] 94.4% | [16] 93% | [17] 83.1% | [18] 137%

N=c1c(S(=O)(=O)c2ccccc2)cc2c(=O)n3ccccc3nc2n1C1CCCC1
inactive: [1] 82.4% | [2] 92.9% | [3] 88.3% | [4] 103% | [5] 95.5% | [6] 104% | [7] 97% | [8] 93.9% | [9] 95.6% | [10] 87.4% | [11] 79.8% | [12] 89.3% | [13] 108% | [14] 99.3% | [15] 93.8% | [17] 103%

CC(=O)Nc1cc(F)cc(C(F)(F)F)c1Cl
inactive: [1] 101% | [2] 105% | [3] 105% | [4] 96.2% | [5] 98.1% | [6] 106% | [7] 100% | [8] 104% | [9] 88.2% | [10] 96.1% | [11] 96.7% | [12] 95.8% | [13] 99.3% | [14] 95.2% | [15] 91.5% | [17] 98.4% | [18] 96.3%

CCOC(=O)C1OC1(c1ccccc1)c1ccccc1 (stereo not drawn)
inactive: [1] 108% | [2] 95.6% | [3] 99.6% | [4] 99.6% | [5] 121% | [6] 112% | [7] 99.6% | [8] 106% | [9] 114% | [10] 105% | [11] 110% | [12] 110% | [13] 104% | [14] 105% | [15] 105% | [17] 117% | [18] 94.3%

CC(C)=CCC[C@](C)(O)[C@H]1CC[C@]2(C)[C@@H]1CC[C@@H]1[C@@]3(C)C/C(=C/c4ccc(Br)cc4)C(=O)C(C)(C)[C@@H]3CC[C@]12C
inactive: [1] 80.7% | [2] 71.8% | [3] 84.5% | [4] 101% | [5] 78.5% | [6] 96.5% | [7] 101% | [8] 87.5% | [9] 92.2% | [10] 98.2% | [11] 64.3% | [12] 95.4% | [13] 95.3% | [14] 82.2% | [15] 82.2% | [16] 66.5% | [17] 92% | [18] 94.9%

CCN(CC)c1ccc(/C=C/c2cc(C)c3ccccc3n2)cc1
active: [13] -6.87%
inactive: [1] 43.6% | [2] 65.6% | [3] 75.1% | [4] 92.4% | [5] 82.8% | [6] 57.7% | [7] 54.1% | [8] 37.1% | [9] 93.8% | [10] 15.9% | [11] 44% | [12] 93.2% | [14] 22.3% | [15] 21.2% | [17] 62.4%

c1ccc2[nH]c(-c3ccc(Nc4nc(N5CCCCC5)nc(N5CCOCC5)n4)cc3)nc2c1
active: [1] 9.79% | [2] 2.47% | [9] -12.6% | [13] -27.3% | [14] 5.3% | [15] 3.49% | [16] 9.65% | [17] -1.07%
inactive: [3] 45.7% | [4] 73.9% | [5] 61.2% | [6] 22.5% | [7] 51.3% | [8] 10.9% | [10] 45.6% | [11] 23.4% | [12] 23.1% | [18] 14.3%

COC(=O)[C@]12CC[C@@H](C)[C@H](C)[C@@H]1C1=CC(=O)[C@@H]3[C@@]4(C)C[C@@H](OC(C)=O)[C@H](OC(C)=O)[C@@](C)(COC(C)=O)[C@@H]4C(=O)C[C@@]3(C)[C@]1(C)CC2
inactive: [1] 29.1% | [3] 10.4% | [4] 84.4% | [5] 60.4% | [6] 76.4% | [7] 61.4% | [8] 40.2% | [9] 75.9% | [10] 13.2% | [11] 45.1% | [12] 17.8% | [13] 57.8% | [14] 50.2% | [15] 42.5% | [17] 68.7% | [18] 44.7%
active: [2] 3.4%

COc1cc(-c2c(C#N)c(-c3cccs3)nc3c2c(-c2ccccc2)nn3-c2ccccc2)ccc1O
inactive: [1] 60.5% | [2] 94.3% | [3] 84.2% | [4] 95.4% | [5] 83.5% | [6] 82.7% | [7] 91.3% | [8] 101% | [9] 78.6% | [10] 88.9% | [11] 56.8% | [12] 101% | [13] 74.8% | [14] 88% | [15] 76.4% | [16] 56.8% | [17] 99.6% | [18] 78.4%

CNC(=O)c1cc(Oc2ccc3nc(NC(=O)Nc4ccc(Cl)cc4)sc3c2)ccn1
inactive: [1] 42.7% | [2] 81.7% | [3] 57.2% | [4] 92.3% | [5] 13% | [6] 82% | [7] 83.6% | [8] 48.8% | [9] 30.1% | [10] 83.6% | [11] 44% | [12] 102% | [13] 64.1% | [14] 101% | [15] 69.5% | [16] 47.3% | [17] 86.5% | [18] 70%

O=C1OC(c2ccc(Cl)c(Cl)c2)=C/C1=C/c1cccc([N+](=O)[O-])c1
inactive: [1] 117% | [2] 99% | [3] 99.4% | [4] 96.1% | [5] 116% | [6] 96.5% | [7] 81.8% | [8] 111% | [9] 97.7% | [10] 104% | [11] 96.7% | [12] 111% | [13] 104% | [14] 102% | [15] 101% | [17] 103% | [18] 104%

Cn1cnc2c1c(=O)n(CCC(=O)Nc1ccc(F)cc1)c(=O)n2C
inactive: [1] 102% | [2] 101% | [3] 102% | [4] 101% | [5] 109% | [6] 91.2% | [7] 107% | [8] 115% | [9] 106% | [10] 109% | [11] 89.7% | [12] 91.1% | [13] 108% | [14] 107% | [15] 101% | [17] 108% | [18] 102%

Cc1ccc(N(CC(=O)Nc2ccc(S(=O)(=O)N3CCC(N4CCCC4)CC3)cc2)S(=O)(=O)c2ccc(Cl)cc2)cc1
inactive: [3] 55.2% | [4] 88% | [5] 49.2% | [6] 96.9% | [7] 51% | [9] 66% | [10] 70.2% | [12] 74.1% | [15] 14.2% | [18] 24.5%
active: [1] -29.5% | [2] -3.71% | [8] -22.4% | [11] -37.2% | [13] -87.6% | [14] -46.8% | [16] -70.5% | [17] -48.9%

CC[C@H](CC[C@@H](C)[C@H]1CC[C@H]2[C@@H]3/C(=C/c4cccnc4)C(=O)C4=CC(=O)CC[C@]4(C)[C@H]3CC[C@]12C)C(C)C
inactive: [1] 62.4% | [2] 74.4% | [3] 64.5% | [4] 105% | [5] 100% | [6] 112% | [7] 95.6% | [8] 102% | [9] 107% | [10] 90.5% | [11] 47.7% | [12] 91.3% | [13] 99.7% | [14] 93.7% | [15] 51% | [17] 98.8% | [18] 97.1%

— PubChem BioAssay (NCI)
